Source: PubChem BioAssay
Compounds with a hit are over-represented: about 2.8% of the library has one in this group of screens.
NCF1 inh: p47phox/p22phox peptide binding inhibitors, primary screen, biochemical, uHTS, NADPH oxidase regulatory subunit; hit rate 0.53% among 220,000; fluorescence polarization, 2 h; inhibition, % at 24.7 µM;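 active means inhibition above about 30%, limit read from the data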
EP2 antag: human EP2 receptor antagonists, primary screen, TR-FRET cAMP, C6 glioma cells; Prostaglandin E2 receptor EP2 subtype (Homo sapiens), P43116; C6 glioma cells expressing human EP2; cells stimulated with saturating PGE2; inhibition, % at 25 µM; hit rate 0.52% among 260,000; AID 1422, 2008;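 active means percent inhibition above 40 after rounding to a whole number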;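 further: rat C6 glioma host cells with rolipram phosphodiesterase inhibitor present; the protocol text gives 20 µM as final concentration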
Target sequence (P43116 whole entry, looked up): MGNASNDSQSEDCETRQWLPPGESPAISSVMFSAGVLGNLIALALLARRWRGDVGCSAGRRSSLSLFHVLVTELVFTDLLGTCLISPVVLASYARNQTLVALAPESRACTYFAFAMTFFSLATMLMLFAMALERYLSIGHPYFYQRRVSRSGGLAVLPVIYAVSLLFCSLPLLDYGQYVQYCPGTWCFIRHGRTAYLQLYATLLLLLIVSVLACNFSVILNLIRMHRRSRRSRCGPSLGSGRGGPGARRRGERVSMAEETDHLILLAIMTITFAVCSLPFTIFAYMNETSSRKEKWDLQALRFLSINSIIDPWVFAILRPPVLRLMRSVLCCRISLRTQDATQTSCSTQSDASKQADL
Furin inhibitor: human furin inhibitors, primary screen, biochemical, fluorescence intensity. P09958. purified furin, fluorogenic substrate cleavage. inhibition, % at 20 µM or 30 µM. hit rate 0.061% among 220,000; in the data active means inhibition above about 25%
Wee1 stabilizer: Wee1 degradation inhibitors, primary screen, cell-based, HeLa, Wee1K328M-luciferase, luminescence. Wee1-like protein kinase (Homo sapiens), P30291. HeLa Luc-Wee1K328M stability; 100% = proteasome inhibitor MG132 effect. reporter increase, % at 5 µM. hit rate 1.2% among 220,000. AID 1321, 2008;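 active means activation above the mean of all tested compounds plus 3 SD, set per screening run, cut at about 8.8% in these data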;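 further: cells exposed to compound for 20 h before luminescence read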
EP2 mod: EP2 receptor modulators, cAMP readout, primary screen, cell-based, HTRF cAMP, PGE2 stimulation | AID 940, 2007 | hit rate 0.83% among 260,000 | induction, % at 25 µM | EP2-expressing cells, cAMP HTRF FRET, PGE2 co-stimulation;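 active means compounds whose cAMP rise, as percent of the full-agonist control response, exceeds 60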;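 further: rat C6 glioma line stably carrying human EP2 under a CMV promoter; the protocol text gives 20 µM as final concentration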
HSV augment: enhancers of HSV replication in host cells, fold increase, host cell viability; HSV replication augmentation in cells; maximum fold increase; hit rate 0.005% among 220,000; in the data active means maximum fold increase above about 1.5; inconclusive means no clear call, values can overlap the other calls; tested in PC3 cells
Large screens that a line does not name were inactive; ! = not active in a repeat.

CCN1/C(=C/c2ccc3cc(OC)ccc3[n+]2CC)Sc2cc(C)ccc21	EP2 antag 63.9 (no result: NCF1 inh, Furin inhibitor, Wee1 stabilizer, HSV augment)
COc1ccc(-c2nnn(CC(=O)N3c4ccccc4Sc4ccc(Cl)cc43)n2)cc1OC	none (no result: NCF1 inh, Furin inhibitor, Wee1 stabilizer, HSV augment)
CCOC(=O)Nc1ccc(S(=O)(=O)NCc2ccccc2)cc1	NCF1 inh 38.1
Cc1ccccc1C(=O)NC1CCN(Cc2nnnn2Cc2ccccc2)CC1	none
COc1ccc(-c2cc(C(F)(F)F)n3nc(C(=O)Nc4cc(C)on4)cc3n2)cc1OC	none (no result: EP2 antag, HSV augment)
COc1ccc(/C=C/C(=O)Nc2cc(=O)n(C)c(=O)n2C)cc1	Wee1 stabilizer 9.7
O=C(C1=C(O)C(=O)N(Cc2ccco2)C1c1cccnc1)c1cc2ccccc2o1 (centres undefined)	EP2 antag 47
CC(C)(C)NCC(O)c1ccc(O)c(CO)c1 (centres undefined)	EP2 mod 78! (no result: NCF1 inh, Furin inhibitor, Wee1 stabilizer)
COc1ccc(NC(=O)c2ccc(-n3nc(C)cc3C)cc2)cc1OC	NCF1 inh 38
Cc1nn(Cc2ccccc2Cl)c(Cl)c1C(=O)NCCc1ccccc1	Wee1 stabilizer 10
COc1ccc(-c2ccc(=O)n(CC3CCN(C(=O)C(C)(C)C)CC3)n2)cc1OC	none (no result: NCF1 inh, EP2 antag, Furin inhibitor, Wee1 stabilizer, HSV augment)
CCc1c(C)c(C#N)c2[nH]c3ccccc3n2c1=S	NCF1 inh 30
CCCC(=O)Nc1cc(=O)n(C)c(=O)n1C	NCF1 inh 60.1
COc1ccc(C2=CC(=O)N(Nc3ccccc3)C2=O)cc1	none
Cc1sc2nc(C(C)C)n3c(SCC(=O)NCc4cccs4)nnc3c2c1C	none (no result: NCF1 inh, Furin inhibitor, Wee1 stabilizer, HSV augment)
Nc1c(C(=O)O)sc2nc(-c3ccccc3)cc(-c3ccc(F)cc3)c12	none
C=Cn1cc(CN2CCC(NC(C)=O)(c3ccccc3F)CC2)c(C)n1	none (no result: NCF1 inh, Furin inhibitor, Wee1 stabilizer, HSV augment)
CCOC(=O)Nc1ccc(NS(=O)(=O)c2ccc(C)cc2)cc1	none
Cc1cc(N)c2cc(NC(=O)/C=C/c3ccccc3Cl)ccc2n1	NCF1 inh 97.3
COc1cc(C(=O)OCC(=O)NC(=O)C2CCCCC2)ccc1OC(F)F	Wee1 stabilizer 9.8
CCCc1[nH]nc2c1C1(CCN(C(=O)OCc3ccccc3)CC1)C(C#N)=C(N)O2	none
COC(=O)c1ccc2c(=O)n(CC3CCCO3)c(SCC(=O)Nc3ccc(OC)cc3OC)nc2c1 (centres undefined)	NCF1 inh 31
CN(C)c1ccc(/C=C(\C#N)C(=O)c2ccccc2)cc1	NCF1 inh 52, Wee1 stabilizer 9.3
O=C(Nc1ccccc1-c1ccccc1)c1cnccn1	EP2 mod 66!
COc1ccc(NC(=O)/C(Cl)=C(/Cl)S(=O)Cc2ccccc2Cl)cn1 (centres undefined)	EP2 antag 52 (no result: HSV augment)
COc1ccccc1CCNC(=O)Cn1nc(C)n2c(cc3sc(C)cc32)c1=O	none (no result: NCF1 inh, EP2 antag, Furin inhibitor, Wee1 stabilizer, HSV augment)
CCc1ccc2c(c1)C(O)(CC(=O)c1cccs1)C(=O)N2 (centres undefined)	Wee1 stabilizer 9.8
C/C(=N\Nc1nc(C)cc(=O)[nH]1)C(=O)O	none (no result: NCF1 inh, Furin inhibitor, Wee1 stabilizer, HSV augment)
Cc1cc(NS(=O)(=O)c2ccc(NC(=O)Nc3ccc4c(c3)OCO4)cc2)no1	Wee1 stabilizer 8.9
COc1ccccc1NC(=O)c1sc(NC(=O)Cc2ccccc2)c(C#N)c1C	none (no result: NCF1 inh, Furin inhibitor, Wee1 stabilizer, HSV augment)
COc1ccc2cc3c(N)c(C(=O)Nc4ccccc4Cl)sc3nc2c1	none (no result: NCF1 inh, Furin inhibitor, Wee1 stabilizer, HSV augment)
COc1ccc(OCC(=O)NC(=S)Nc2ccc(S(=O)(=O)Nc3cc(OC)nc(OC)n3)cc2)cc1	EP2 antag 64
COCCn1c(=NC(=O)C2COc3ccccc3O2)sc2cc(S(N)(=O)=O)ccc21 (centres undefined)	EP2 antag 58
CC(C)C1Oc2ccccc2N(CC(=O)N(Cc2ccccn2)CC2CCCO2)C1=O (centres undefined)	Wee1 stabilizer 9.2
O=C(Nc1ccc(Cl)c(Cl)c1)c1ccc(Cl)c(Cl)c1	none
Cc1[nH]c(C)c2c(=O)n(-c3ccccc3)ncc12	Wee1 stabilizer 14
Cc1ccc(CN2CCN(Cc3ccc(C)o3)[C@@H](C)C2)o1	EP2 antag 43 (no result: NCF1 inh, Furin inhibitor, Wee1 stabilizer, HSV augment)
CCN1/C(=C/c2ccc3cc(C)ccc3[n+]2CC)Sc2ccc(C)cc21	none (no result: NCF1 inh, Furin inhibitor, Wee1 stabilizer, HSV augment)
C#CCOCCOCCOCCNc1nc(N2CCN(C(=O)[C@H](CCCCN)n3cc(CCCC)nn3)CC2)nc(N2CCN(C(=O)[C@H](Cc3ccc(O)cc3)n3cc(CCO)nn3)CC2)n1	NCF1 inh 63.4 (no result: EP2 antag, HSV augment)
Cc1cccc(C(=O)n2c(=S)nc3cc(C)ccn32)c1	none
C=CCc1cccc2cc(C(=O)Nc3cccc(C(=O)O)c3)c(=O)oc12	EP2 mod 100.5
COc1ccc2[nH]c(=O)c(CN(Cc3ccccc3OC)C(C)=O)cc2c1	none (no result: NCF1 inh, Furin inhibitor, Wee1 stabilizer, HSV augment)
c1ccc(-c2nc(N3CCCCCC3)c3ccccc3n2)nc1	EP2 mod 61
O=C(NC1CCCCC1)C(c1ccco1)N(C(=O)Cc1cccs1)c1ccc(F)cc1 (centres undefined)	EP2 mod 66.2 (no result: NCF1 inh, Furin inhibitor, Wee1 stabilizer, HSV augment)
Cc1ccccc1NC(=O)NC1CC2CCCC(C1)N2Cc1ccco1 (centres undefined)	none (no result: NCF1 inh, Furin inhibitor, Wee1 stabilizer, HSV augment)
O=C(NC(=S)Nc1cccc(Cl)c1N1CCCCC1)c1ccc2c(c1)OCCO2	none
Cc1cccc(Oc2ccccc2NC(=O)c2cnccn2)c1	EP2 mod 61
O=C1c2ccccc2C(=O)c2c1cccc2N1CCC(O)CC1	none (no result: NCF1 inh, Furin inhibitor, Wee1 stabilizer, HSV augment)
COc1ccc2nc(NC(=O)c3cccc(-c4cc5ccccc5oc4=O)c3)sc2c1	NCF1 inh 38.9 (no result: HSV augment)
O=[N+]([O-])c1cccnc1N/N=C/c1ccccc1O	none
O=C(O)CSc1nnc2c(n1)[nH]c1ccccc12	none
O=[N+]([O-])c1cccc(-c2csc(N/N=C/c3cccc(O)c3)n2)c1	EP2 antag 99
CCOC(=O)c1c(CC(C)C)csc1/N=C/C1C(=O)CC(C)(C)CC1=O	none
Cn1nc(-c2ccccc2)c(CSc2ccccc2Cl)c1Cl	NCF1 inh 34.2
COc1ccc2[nH]c(=O)c(CN(C)C(=O)c3ccc(C)cc3)cc2c1	none (no result: NCF1 inh, Furin inhibitor, Wee1 stabilizer, HSV augment)
O=C1c2ccccc2C(=O)c2c(NC3CCCCC3)ccc(Nc3ccc(S(=O)(=O)O)cc3)c21	EP2 antag 71.0 (no result: NCF1 inh, Furin inhibitor, Wee1 stabilizer, HSV augment)
Cc1cc(C)cc(Oc2ccccc2CO)c1	NCF1 inh 33
Cc1cc(NS(=O)(=O)c2ccc(NC(=S)NC(=O)c3ccc(F)cc3)cc2)no1	EP2 antag 46!
CN(C(=O)C(Cl)Cl)C1CC2C=CC1C2 (centres undefined)	Wee1 stabilizer 11
CCOc1ccc2[nH]c(C(=O)NC(C)c3nc(-c4cccnc4)no3)c(C)c2c1 (centres undefined)	none (no result: NCF1 inh, Furin inhibitor, Wee1 stabilizer, HSV augment)
